We go through 40 compounds from PubChem BioAssay (EPA / NIEHS).

Active and inactive are the calls of the source. The calls were made as follows: active = hit-call score of the fitted dose curve at least 0.9, where 1 is the maximum; inactive = score below 0.9.

The assay can be described thus: ATG_M_32_CIS: Attagene CIS-FACTORIAL HepG2 Assay for M32 Transcription Factor (Internal Marker) (AID 2282949).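 Also: background control marker of the multiplexed CIS panel rather than a real target.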 The settings on record: HepG2 Attagene cis-factorial M32 reporter, mRNA; actives raise or lower the signal. The protocol:
ATG_CIS is a cell-based, multiplexed-readout assay that uses HepG2, a human liver cell line, with measurements taken at 24 hours after chemical dosing in a 24-well plate.ATG_M_32_CIS is one of 52 assay component(s) measured or calculated from the ATG_CIS assay. It is designed to make measurements of mRNA induction, a form of inducible reporter, as detected with fluorescence intensity signals by Reverse transcription polymerase chain reaction (RT-PCR) and Capillary electrophoresis technology.Data from the assay component ATG_M_32_CIS was analyzed into 1 assay endpoint. This assay endpoint, ATG_M_32_CIS, was analyzed with bidirectional fitting relative to DMSO as the negative control and baseline of activity. Using a type of inducible reporter, measures of mRNA for gain or loss-of-signal activity can be used to understand the background control at the transcription factor-level as they relate to the gene . Furthermore, this assay endpoint can be referred to as a secondary readout, because this assay has produced multiple assay endpoints where this one serves a background control function. To generalize the intended target to other relatable targets, this assay endpoint is annotated to the background measurement intended target family, where the subfamily is internal marker.
Human liver HepG2 cells are transiently transfected with multiple reporter transcription units (MRTUs) in 6-well plates using FuGene 6 reagent (Roche; 3 ml FuGene/1 mg DNA). The MRTU constructs are regulated by a cis-regulating element (promoter). […] A major difference between the CIS and TRANS system is that in CIS activities of endogenous TFs are measured, whereas the TRANS assay evaluates changes in activities of exogenous, chimeric NR-Gal4 proteins. […] At the end of 24 hour incubation, total RNA was isolated using TriZol reagent (Invitrogen). The isolated RNA is then reverse-transcribed using oligo(dT) primer and Mo-MLV reverse transcriptase (Invitrogen) with DNAse I (Ambion) treatment for 30 min. The one-tenth of the produced cDNA was amplified by PCR using Taq DNA polymerase (Invitrogen) and two reporter sequence-specific primers. The PCR products were fluorescently labeled by primer extension with 6-arboxyfluorescein (6-FAM) 5'-labeled reporter sequence-specific primer (2 min at 95 C, 20 s at 68 C and 10 min at 72 C) and these products were digested with 5U of HpaI (New England Biolabs) for 2h at 37 C. The fragments were purified using Qiaquick PCR columns (Qiagen), analyzed on an ABI 3130xL genetic analyzer (Applied Biosystems) with peak positions identified by using a set of X-rhodamine (ROX)-labeled MapMarker1000 molecular weight standards (BioVentures). The raw capillary electrophoresis data was processed using Attagraph software (Attagene).
For the compound `CCC(C)=O`, the call was inactive.
As for `CCCCC1CCC(O)CC1` (stereo not given), the result was inactive.
In the case of `CN(C)c1cccc(O)c1`, the call was inactive.
The entry for `CC(C)Nc1nc(N)nc(Cl)n1` is “inactive”; for `C[C@@H]1CCN(C(=O)[C@H](CCCN=C(N)N)NS(=O)(=O)c2cccc3c2NC[C@H](C)C3)[C@@H](C(=O)O)C1` it is “inactive”.
Turning to `CCCCCCC(C)(C)S`, the compound was classed as inactive.
For `O=C(O)CCCCCCCCC(=O)O`, the outcome was inactive.
The entry for `CCCCCCCC/C=C\CCCCCCCC(=O)OCC` is “inactive”; for `N#Cc1cscn1` it is “inactive”; for `COc1ccccc1N=Nc1c(S(=O)(=O)O)cc2cc(S(=O)(=O)O)cc(NC(C)=O)c2c1O` it is “inactive”.
As to `Cc1c(Cl)cccc1[N+](=O)[O-]`, the compound was classed as inactive.
The entry for `CC(C)CCCCCCc1ccc(OCCOCCO)cc1` is “inactive”.
The entry for `CCCCCCCCCC(C)C=O` (stereo not given) is “inactive”; for `CC(C)(C)CC(C)(C)c1ccc(OCCOCC[N+](C)(C)Cc2ccccc2)cc1` it is “inactive”.
As to `C=C1C[C@]23C[C@@]1(O)CC[C@H]2[C@@]12C=C[C@H](O)[C@@](C)(C(=O)O1)[C@H]2[C@@H]3C(=O)O`, the outcome was inactive.
The entry for `CCc1cc(C(C)(C)C)c(O)c(C(C)(C)C)c1` is “inactive”; for `CC(=O)c1c(C)c([N+](=O)[O-])c(C(C)(C)C)c([N+](=O)[O-])c1C` it is “inactive”; for `O=C(c1ccccc1)C(O)c1ccccc1` (stereo not given) it is “inactive”.
Consider `CCCCCC(C=O)=Cc1ccccc1`, for which the result was inactive.
As for `COc1ccc(COC(C)=O)cc1`, the call was inactive.
The entry for `O=C1OC[C@H](Cc2cccc(O)c2)[C@H]1Cc1cccc(O)c1` is “inactive”.
Turning to `CCN(CCN)c1cccc(C)c1`, the compound was classed as inactive.
As for `O=C(Nc1ccc2c(c1)Cc1ccccc1-2)C(F)(F)F`, the entry is “inactive”; as for `NCc1ccco1`, “inactive”.
Consider `OCCCCC(O)CO` (stereo not given), for which the result was inactive.
For `C=CCCC(=O)/C=C/C1C(C)=CCCC1(C)C` (stereo not given), the compound was called inactive.
The entry for `C=C[Si]1(C)O[Si](C)(C=C)O[Si](C)(C=C)O[Si](C)(C=C)O1` (stereo not given) is “inactive”; for `COC(CC(C)CCCC(C)(C)O)OC` (stereo not given) it is “inactive”; for `CCCC[O][Al]([O]CCCC)[O]CCCC` it is “inactive”.
On to `CCCCCCCCCCCCCCN(CCO)CCO`, for which the compound was called inactive.
`CC(C)(CO)[C@@H](O)C(=O)NCCC(=O)O`: the result was inactive.
The entry for `COCCOC(=O)c1ccccc1C(=O)OCCOC` is “inactive”; for `CC(=O)O[C@@H]1C[C@@H]2CC[C@@]1(C)C2(C)C` it is “inactive”.
Turning to `CC(C)=CCCC(C)CC(=O)O` (stereo not given), the outcome was inactive.
The entry for `CC(O)C1CCCCC1` (stereo not given) is “inactive”; for `Cc1ccc(-c2ccccc2)cc1` it is “inactive”.
For `CCCCCCCCN1CCCC1=O`, the result was inactive.
Regarding `CCN(CCC#N)c1ccc(N=Nc2ccc([N+](=O)[O-])cc2)cc1`, the compound was classed as inactive.
As to `CC(=O)CC(=O)Nc1ccc(C)cc1C`, the outcome was inactive.
The entry for `CCCCCCC(CO)CCCC` (stereo not given) is “inactive”.
